Columns and labels:
Assay in all cases: log2 ratio of Biotin-Ahx-Ub-VS probe labelling (fragment/DMSO); higher = less target engagement (more negative = stronger competition), active = hit call of the paper (q ≤ 0.05, log2 ratio ≤ -1)
Conditions in all cases: compound concentration: 200 uM; treatment time: 3 h
OTUD6B = molecular target: T1, OTUD6B (UniProt Q8N6M0)
T1 sequence (whole entry): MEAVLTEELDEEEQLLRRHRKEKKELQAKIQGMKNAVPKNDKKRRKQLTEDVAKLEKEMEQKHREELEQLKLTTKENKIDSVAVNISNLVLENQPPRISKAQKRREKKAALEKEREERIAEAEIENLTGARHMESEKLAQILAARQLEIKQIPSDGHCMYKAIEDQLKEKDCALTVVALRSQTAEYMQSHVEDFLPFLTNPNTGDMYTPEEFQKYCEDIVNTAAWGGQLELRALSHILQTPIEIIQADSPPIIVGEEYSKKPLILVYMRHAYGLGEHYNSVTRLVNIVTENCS
Procedure, shortened: (§1)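 Fragment (200 µM) or vehicle was incubated for 3 h with triplicate HEK293T lysate samples of 495 µg, which were then treated with Biotin-Ahx-Ub-VS at 0.5 µM final for 1 h. Labelled DUBs were enriched on NeutrAvidin, digested with LysC and trypsin, and analysed by diaPASEF LC-MS/MS. Values are average log2 fragment/vehicle ratios from an unpaired t-test on global-median-normalised Spectronaut label-free quantities, using proteins with ≥2 unique peptides.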

OTUD7B = molecular target: T2, OTUD7B (UniProt Q6GQQ9)
T2 sequence (whole entry): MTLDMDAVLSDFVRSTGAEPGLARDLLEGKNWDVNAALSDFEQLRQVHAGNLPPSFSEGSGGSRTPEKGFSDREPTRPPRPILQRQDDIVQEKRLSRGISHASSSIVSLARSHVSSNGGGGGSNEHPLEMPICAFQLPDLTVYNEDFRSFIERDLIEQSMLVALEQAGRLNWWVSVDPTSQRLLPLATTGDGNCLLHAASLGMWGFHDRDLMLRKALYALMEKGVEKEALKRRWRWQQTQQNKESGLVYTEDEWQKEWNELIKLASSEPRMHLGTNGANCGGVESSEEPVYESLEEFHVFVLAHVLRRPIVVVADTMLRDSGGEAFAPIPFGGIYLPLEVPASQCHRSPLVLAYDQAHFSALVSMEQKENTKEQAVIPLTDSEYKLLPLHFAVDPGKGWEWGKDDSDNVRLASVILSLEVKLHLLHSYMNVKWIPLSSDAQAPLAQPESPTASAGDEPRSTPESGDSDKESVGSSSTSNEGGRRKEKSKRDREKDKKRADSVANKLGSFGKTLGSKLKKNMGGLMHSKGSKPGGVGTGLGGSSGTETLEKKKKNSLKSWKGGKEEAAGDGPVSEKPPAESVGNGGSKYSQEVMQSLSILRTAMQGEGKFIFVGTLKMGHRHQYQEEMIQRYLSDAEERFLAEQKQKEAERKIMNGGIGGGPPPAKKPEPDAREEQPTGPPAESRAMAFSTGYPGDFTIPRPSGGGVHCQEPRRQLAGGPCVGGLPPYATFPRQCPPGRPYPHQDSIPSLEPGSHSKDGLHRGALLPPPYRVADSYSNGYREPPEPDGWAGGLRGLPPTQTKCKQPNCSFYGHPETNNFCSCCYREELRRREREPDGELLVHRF
Procedure, shortened: as §1

PRPF8 = PRPF8 (UniProt Q6P2Q9)
Procedure, shortened: as §1

PSMD7 = molecular target: T3, PSMD7 (UniProt P51665)
T3 sequence (whole entry): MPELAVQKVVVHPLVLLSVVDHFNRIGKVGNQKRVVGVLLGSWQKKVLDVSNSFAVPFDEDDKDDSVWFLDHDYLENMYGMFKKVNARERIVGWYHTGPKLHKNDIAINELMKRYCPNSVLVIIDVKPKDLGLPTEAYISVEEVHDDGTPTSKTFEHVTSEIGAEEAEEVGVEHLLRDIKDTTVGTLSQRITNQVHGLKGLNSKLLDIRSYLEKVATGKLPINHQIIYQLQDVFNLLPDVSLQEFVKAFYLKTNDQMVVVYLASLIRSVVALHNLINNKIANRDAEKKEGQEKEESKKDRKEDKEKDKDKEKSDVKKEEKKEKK
Procedure, shortened: as §1

UCHL1 = UCHL1 (UniProt P09936)
Chain of UCHL1 (P09936 whole entry, looked up): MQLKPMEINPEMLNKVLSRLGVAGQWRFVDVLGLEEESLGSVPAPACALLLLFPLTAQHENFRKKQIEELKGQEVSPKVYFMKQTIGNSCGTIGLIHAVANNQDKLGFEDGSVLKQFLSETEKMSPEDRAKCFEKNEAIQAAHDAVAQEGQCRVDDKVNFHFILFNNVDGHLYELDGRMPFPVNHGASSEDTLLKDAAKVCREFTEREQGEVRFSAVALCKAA
Procedure, shortened: as §1

UCHL3 = molecular target: T4, UCHL3 (UniProt P15374)
T4 sequence (whole entry): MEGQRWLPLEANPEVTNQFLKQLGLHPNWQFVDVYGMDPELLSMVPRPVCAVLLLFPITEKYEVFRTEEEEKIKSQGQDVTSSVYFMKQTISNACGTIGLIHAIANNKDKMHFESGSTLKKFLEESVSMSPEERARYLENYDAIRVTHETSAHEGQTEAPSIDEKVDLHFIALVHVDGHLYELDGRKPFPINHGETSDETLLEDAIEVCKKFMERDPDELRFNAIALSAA
Procedure, shortened: as §1

UCHL5 = molecular target: T5, UCHL5 (UniProt Q9Y5K5)
T5 sequence (whole entry): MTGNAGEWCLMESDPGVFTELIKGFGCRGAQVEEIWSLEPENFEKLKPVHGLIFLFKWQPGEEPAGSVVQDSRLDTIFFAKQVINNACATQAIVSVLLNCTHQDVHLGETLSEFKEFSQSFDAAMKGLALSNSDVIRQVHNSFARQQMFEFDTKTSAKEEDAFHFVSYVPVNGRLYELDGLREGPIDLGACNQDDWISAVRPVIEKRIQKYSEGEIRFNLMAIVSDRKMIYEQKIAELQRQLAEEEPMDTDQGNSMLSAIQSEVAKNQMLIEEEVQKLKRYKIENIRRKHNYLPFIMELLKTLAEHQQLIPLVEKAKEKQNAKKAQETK
Procedure, shortened: as §1

USP10 = USP10 (UniProt Q14694)
Chain of USP10 (Q14694 whole entry): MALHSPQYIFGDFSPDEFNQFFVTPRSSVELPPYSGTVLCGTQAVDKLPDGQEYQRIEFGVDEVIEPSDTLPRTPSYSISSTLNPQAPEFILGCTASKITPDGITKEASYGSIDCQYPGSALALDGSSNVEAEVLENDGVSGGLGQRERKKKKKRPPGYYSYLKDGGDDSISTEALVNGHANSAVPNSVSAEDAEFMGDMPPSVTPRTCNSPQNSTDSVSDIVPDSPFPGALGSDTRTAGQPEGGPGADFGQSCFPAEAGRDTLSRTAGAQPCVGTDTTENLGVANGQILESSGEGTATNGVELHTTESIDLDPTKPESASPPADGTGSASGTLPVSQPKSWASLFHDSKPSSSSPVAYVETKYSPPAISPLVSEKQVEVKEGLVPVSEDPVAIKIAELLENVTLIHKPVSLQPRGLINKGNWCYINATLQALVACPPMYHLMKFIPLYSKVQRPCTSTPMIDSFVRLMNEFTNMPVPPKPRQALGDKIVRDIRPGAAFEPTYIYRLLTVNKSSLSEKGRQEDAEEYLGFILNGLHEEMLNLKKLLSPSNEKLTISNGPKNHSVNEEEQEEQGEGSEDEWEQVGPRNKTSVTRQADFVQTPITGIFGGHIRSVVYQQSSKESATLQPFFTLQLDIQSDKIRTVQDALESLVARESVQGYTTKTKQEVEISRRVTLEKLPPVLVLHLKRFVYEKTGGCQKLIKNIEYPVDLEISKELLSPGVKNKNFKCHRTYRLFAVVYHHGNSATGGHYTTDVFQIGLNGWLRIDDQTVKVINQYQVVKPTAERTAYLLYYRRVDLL
Procedure, shortened: as §1

USP15 = molecular target: T6, USP15 (UniProt Q9Y4E8)
T6 sequence (whole entry): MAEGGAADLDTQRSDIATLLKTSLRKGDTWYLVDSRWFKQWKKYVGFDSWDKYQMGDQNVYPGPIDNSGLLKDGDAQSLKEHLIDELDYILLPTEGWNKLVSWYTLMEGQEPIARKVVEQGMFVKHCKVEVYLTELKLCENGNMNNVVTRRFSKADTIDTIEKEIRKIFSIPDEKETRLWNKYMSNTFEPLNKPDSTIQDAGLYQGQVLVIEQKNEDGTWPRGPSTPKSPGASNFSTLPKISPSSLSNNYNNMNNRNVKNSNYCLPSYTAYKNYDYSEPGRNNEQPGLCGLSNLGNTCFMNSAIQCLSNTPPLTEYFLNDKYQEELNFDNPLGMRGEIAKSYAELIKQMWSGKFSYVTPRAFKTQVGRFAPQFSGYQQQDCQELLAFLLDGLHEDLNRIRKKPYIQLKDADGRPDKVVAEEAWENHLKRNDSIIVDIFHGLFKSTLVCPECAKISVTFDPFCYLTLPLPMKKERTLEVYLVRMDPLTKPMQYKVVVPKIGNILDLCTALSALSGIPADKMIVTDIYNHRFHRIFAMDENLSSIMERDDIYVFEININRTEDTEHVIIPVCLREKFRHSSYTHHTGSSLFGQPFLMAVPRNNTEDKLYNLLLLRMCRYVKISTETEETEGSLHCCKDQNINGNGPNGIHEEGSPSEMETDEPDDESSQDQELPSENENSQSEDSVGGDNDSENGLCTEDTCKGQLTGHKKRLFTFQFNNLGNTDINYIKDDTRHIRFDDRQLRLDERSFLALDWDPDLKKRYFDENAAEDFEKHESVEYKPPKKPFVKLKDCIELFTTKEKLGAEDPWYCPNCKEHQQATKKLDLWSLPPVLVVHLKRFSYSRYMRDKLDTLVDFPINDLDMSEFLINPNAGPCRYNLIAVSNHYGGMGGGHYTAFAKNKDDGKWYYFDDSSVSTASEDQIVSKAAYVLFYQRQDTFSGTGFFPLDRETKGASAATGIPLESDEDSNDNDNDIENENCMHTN
Procedure, shortened: as §1

USP16 = USP16 (UniProt Q9Y5T5)
Chain of USP16 (Q9Y5T5 whole entry, looked up): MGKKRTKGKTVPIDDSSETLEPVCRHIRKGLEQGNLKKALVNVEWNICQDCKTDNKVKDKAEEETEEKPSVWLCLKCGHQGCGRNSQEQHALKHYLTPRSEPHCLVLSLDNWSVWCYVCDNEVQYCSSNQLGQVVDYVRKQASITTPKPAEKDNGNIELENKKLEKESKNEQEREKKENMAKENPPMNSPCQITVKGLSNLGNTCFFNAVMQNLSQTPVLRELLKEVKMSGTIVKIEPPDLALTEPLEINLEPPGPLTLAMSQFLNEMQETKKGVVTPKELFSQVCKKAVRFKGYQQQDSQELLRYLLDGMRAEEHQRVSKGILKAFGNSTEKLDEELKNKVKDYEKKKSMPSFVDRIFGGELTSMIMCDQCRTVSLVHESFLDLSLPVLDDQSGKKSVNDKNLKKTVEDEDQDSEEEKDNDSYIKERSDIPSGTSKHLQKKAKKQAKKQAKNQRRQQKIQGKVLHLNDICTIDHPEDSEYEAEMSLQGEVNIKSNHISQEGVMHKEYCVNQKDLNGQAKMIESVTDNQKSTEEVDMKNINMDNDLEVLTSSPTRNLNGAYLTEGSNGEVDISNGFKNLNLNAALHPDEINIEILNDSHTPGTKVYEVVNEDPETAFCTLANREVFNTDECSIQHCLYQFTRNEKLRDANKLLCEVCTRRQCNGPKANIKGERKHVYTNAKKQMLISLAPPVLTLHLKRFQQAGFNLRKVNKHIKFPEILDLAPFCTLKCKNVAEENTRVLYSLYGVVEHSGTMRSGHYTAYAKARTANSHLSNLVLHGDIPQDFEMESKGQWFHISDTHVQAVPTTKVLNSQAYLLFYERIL
Procedure, shortened: as §1

Measured: log2 ratio of Biotin-Ahx-Ub-VS probe labelling

Cc1cc(C2CCCN2C(=O)CCl)nn1C.Cl (stereo not given)
inactive: OTUD6B -0.252 | OTUD7B -0.142 | PRPF8 0.0171 | PSMD7 -0.218 | UCHL3 0.3 | UCHL5 -0.218 | USP10 -0.132 | USP15 -0.246 | USP16 -0.631
active: UCHL1 -1.54

Source: the supplement of paper PMC11732987, “Enantioselective OTUD7B fragment discovery through chemoproteomics screening and high-throughput optimisation” (Communications Chemistry, 2025)
